High-throughput results (PubChem BioAssay)
DNA Pol III inh: DNA polymerase III holoenzyme inhibition. reconstituted DNA polymerase III holoenzyme replication, biochemical. Potency, µM (highest dose often 57.1 µM), inactives show at the highest dose activity change, negative = inhibition. 71,000 compounds, 0.25% hits; further: potency means the concentration at half of the fitted maximal effect; on the % scale 0 is the no-effect control and ±100 the full control effect
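Reconstituted *E. coli* holoenzyme (0.35 nM Pol III, 1 nM beta, 154 nM SSB, 2 nM primase) was preincubated with compound for 15 min at RT. Synthesis on 1.4 nM ssM13Gori ran 35 min, then was stopped with PicoGreen/EDTA and read as dsDNA fluorescence.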
ERK AVP block: vasopressin-driven ERK pathway inhibition; HEK293-V1b, vasopressin-stimulated pERK AlphaScreen; Potency, µM (doses to about 57.5 µM), inactives show at the top dose activity, negative = inhibition, usual class: inhibitors; 72,000 compounds, 0.99% hits; further: potency means the concentration at half of the fitted maximal effect; on the % scale 0 is the no-effect control and ±100 the full control effect; nearly all actives have a fitted effect of over 55% in size
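HEK293 cells stably expressing V1b receptor, seeded overnight in 1% FBS, were treated with compounds for 30 min at 37C, then stimulated 5 min with 25 nM vasopressin; phospho-ERK read by AlphaScreen SureFire after lysis.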
BRCT PPI red: BRCT-phosphoprotein interaction inhibition (red fluorophore). 75,000 compounds, 0.03% hits. P38398. BRCT-phosphopeptide binding, red fluorescence polarization. Potency, µM (highest dose often 76.9 µM), for inactives: at the highest dose activity change, negative = inhibition, actives largely listed as inhibitors; further: on the % scale 0 is the no-effect control and ±100 the full control effect
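Fluorescence polarization: 100 nM His-tagged BRCA1 BRCT with 100 nM TAMRA-labelled phospho-BACH1 decapeptide, phosphate buffer pH 7.3 with 150 mM NaCl, DTT, 0.01% Tween 20; 12 min RT. Binding inhibition seen as FP decrease.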
USP2a inhib: USP2a (human) protease inhibition; USP2a enzymatic assay, qHTS inhibition; Potency, µM (titrated, usually from 38.3 µM), for the others: at the highest dose activity change, negative = inhibition, usual class: inhibitors; 60,000 compounds, 0.1% hits; AID 927; further: potency means the concentration at half of the fitted maximal effect; nearly all actives have a fitted effect of over 60% in size
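Coupled readout: USP2-cleaved Ub-PLA2 (20nM final) turns over NBD C6-HPC (20uM final), Ex 460nm/Em 535nm after 2.5 h, time-zero read flagging artifacts. Enzyme (20nM final, pH 8.0 Tris) given 30 min RT with compound first; NEM defines full inhibition.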
TsaE inh: displaces an ADP probe from E. coli YjeE (TsaE) | P0AF67 | purified YjeE enzyme, qHTS inhibition assay | Potency, µM | 71,000 compounds, 0.05% hits | AID 605
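Fluorescence polarization of a BODIPY Texas Red–ADP probe (2 uM) bound to purified YjeE (10 uM) was read after 15 min room-temperature incubation with compounds. Loss of polarization marks inhibitors; ADP serves as titrated control.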
BRCT inh green: blocks human BRCA1 BRCT binding to phosphopeptide, green readout | P38398 | BRCA1 BRCT-phosphopeptide binding, green fluorescence polarization | Potency, µM (series often up to 76.9 µM), inactives show top-dose activity change, negative = inhibition, usual class: inhibitors | 75,000 compounds, 0.05% hits | AID 875;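 further: potency means the concentration at half of the fitted maximal effect; plate controls were peptide without protein for full effect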
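Fluorescence polarization: His-tagged BRCT (~35 kDa BRCA1 C-terminus, 250 nM) bound to 100 nM fluorescein-labeled phosphorylated 10-aa BACH1 peptide, pH 7.3 phosphate buffer with DTT and Tween 20. Compounds incubated 12 min at room temperature; inhibition read as lowered polarization.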
Starred values were filed as active, the others as inactive; i = inactive; ? = inconclusive; / = no result shown; ! = repeats disagree; [ ] = remark or other dose. A selection: hits, their analogues and other compounds. The true share with any hit is near 1.3%. The call rests on the fitted dose curve; in most records, active means well fitted curve in the direction sought with a large enough effect; inconclusive means small, poorly fitted or top-dose-only effect, or another doubt; inactive means no such curve, though single readings can be large; an effect the other way counts as inactive or inconclusive.

SMILES	DNA Pol III inh	ERK AVP block	BRCT PPI red	USP2a inhib	TsaE inh	BRCT inh green
CS(=O)(=O)Nc1ccc(Nc2c3ccccc3nc3ccccc23)cc1	-8%[11.4 µM]	-6%[11.5 µM]	1%[15.4 µM]	/	i	-2%[15.4 µM]
Cc1nc2cnc(N(C)C)nc2n(C)c1=O	-11%	16µM*	-3%	-3%	i	0%
CCCCCCC#Cc1cc(OC)c(OC)cc1C(N1CC(C)c2ccccc21)N1CC(C)c2ccccc21 (centres undefined)	/	44%[11.5 µM]	3%[15.4 µM]	/	/	4%[15.4 µM]
COc1ccc(CCN(C)CCC[C@@](C#N)(c2cc(OC)c(OC)c(OC)c2)C(C)C)cc1OC	3%	33%	-1%	17%	i	-2%
O=C(O)Cn1c(=O)oc2cc(S(=O)(=O)N3CCOCC3)ccc21	-2%	/	0%	/	i	-3%
Cc1cccc(CNc2cc(-c3ccccc3C)ncn2)c1	-9%	10µM*	0%	-4%	i	2%
COC(=O)c1cc(-c2ccc(OC)c(OC)c2)on1	-5%	7.9µM*	0%	0%	i	-2%
Oc1ccc(Nc2nc(NCC3CCCO3)c3ccccc3n2)cc1 (centres undefined)	?	13µM*	0%	6%	i	0%
COc1ccc(-c2c3c(=O)n(C)c(=O)n(C)c3cn2C2CCCCC2)cc1	-9%	16µM*	-3%	10%	i	-3%
Cc1ccc2nc(NC(=O)C3CCN(S(=O)(=O)c4cccs4)CC3)sc2c1	-1%	25µM*	1%	24%	i	0%
CC1(C)C=Cc2c(cc3occ(-c4ccc5c(c4)OCO5)c(=O)c3c2O)O1	/	0%	0%	1%	/	0%[3.08 µM]
CCCCC(=O)Nc1sc2c(c1C(N)=O)CCC2	-5%	-16%	0%	0%	i	-1%
CO/N=C(/C(=O)NC1C(=O)N2C(C(=O)O)=C(CSc3nc(=O)c(O)nn3C)CSC12)c1csc(N)n1 (centres undefined)	/	-13%	-1%	-2%	/	-1%[3.08 µM]
CCOc1ccccc1CNC(=O)c1cc2occc2n1C	3%	20µM*	1%	/	i	7%
COC(=O)[C@H](N)Cc1ccc(Cl)cc1	-6%	6%	0%	-2%	i	-1%
CCSc1sccc1C1C(C#N)=C(N)N(c2cccnc2)C2=C1C(=O)CCC2 (centres undefined)	-4%	32µM*	-4%	17%	i	-1%
COc1ccc(-c2nc(-c3ccc(NC(=O)c4ccncc4)cc3)no2)cc1OC	8%	10µM*	-2%	/	i	0%
CCOc1ccc(CCNc2cc(C)nc3ncnn23)cc1OCC	2%	25µM*	-1%	/	i	4%
CCCCC#Cc1nc(N)c2ncn([C@@H]3O[C@@H](C(=O)NCC)[C@H](O)[C@@H]3O)c2n1	1%	?	-3%	11%	i	-3%
O=C(O)CN(CC(=O)O)Cc1cc2c(-c3ccccc3C(=O)O)c3cc(CN(CC(=O)O)CC(=O)O)c(=O)cc-3oc2cc1O	/	-14%	0.63µM*	54%	/	0.13µM*
O=C(O)c1ccc(Cl)c2c1C1C=CCC1C(c1ccccn1)N2 (centres undefined)	?	?	32µM*	/	40µM*	32µM*
C1=CC2c3ccccc3NC(c3ccncc3)C2C1 (centres undefined)	-2%	?	0%	/	i	-1%
Cc1cc(C)c(S(=O)(=O)Nc2ccc(O)cc2)c(C)c1	-4%	0%	3%	-1%	i	1%
O=C(c1cc(-n2cnnc2)ccc1Cl)N1CCN(c2nc(-c3ccccc3)cs2)CC1	-1%	25µM*	-3%	41%	i	0%
O=C(Nc1ccc(F)cc1)N(Cc1ccco1)Cc1cc2cc3c(cc2[nH]c1=O)OCO3	-3%	20µM*	0%	30%	i	-1%
SMILES	DNA Pol III inh	ERK AVP block	BRCT PPI red	USP2a inhib	TsaE inh	BRCT inh green
CCOC(=O)c1c(C)c(C(=O)Nc2ccc3c(c2)OCCO3)c(C)n1C	-1%	-29%	0%	6%	i	1%
COc1ccccc1CNc1ncnc2ccc(-c3ccc(N(C)C)cc3)cc12	-5%	?	1%	?	i	-2%
Clc1cccc(-c2nnc(SCc3nc4ccccc4[nH]3)n2Cc2ccco2)c1	-6%	?	-2%	56%	i	1%
CN1C(=O)CSc2ccc(NC(=O)N3CCOCC3)cc21	-8%	?	0%	18%	i	1%
O=C(O)c1ccccc1[N+](=O)[O-]	0%	9%	2%	/	i	-1%
N#Cc1cccc(-c2cc(NCc3ccccc3)ncn2)c1	13%	20µM*	-1%	32%	i	-1%
C/C=C/c1ccc(OCCCCN2C(=O)NC(C)(C)C2=O)c(OC)c1	1%	20µM*	-2%	1%	i	2%
CCCCN1CCC(CCC(=O)c2cc(Cl)c(N)cc2OC)CC1	-4%	-6%	-1%	/	i	0%
COc1ccc(CNC(=O)CS(=O)Cc2nc(-c3ccccc3C)oc2C)cc1 (centres undefined)	-5%	20µM*	1%	/	i	-1%
COc1ccccc1CC(Cc1nc2ccccc2[nH]1)c1nc2ccccc2[nH]1 (centres undefined)	/	32µM*	-1%	/	/	2%
COc1ccc(-c2cc(C(=O)N/N=C\c3cc(OC)c(OC)c(OC)c3)[nH]n2)cc1	/	/	2%	/	/	1%
O=C(COC(=O)c1cccc(NC(=O)c2ccco2)c1)c1ccc(Br)cc1	-1%[11.4 µM]	16µM*	-1%	33%[7.66 µM]	i	1%
CS(=O)(=O)Nc1cccc(-c2ccc3ncnc(NCc4cccs4)c3c2)c1	-3%	16µM*	1%	209%	i	2%
COc1ccc(-c2noc(CSc3nnc(-c4ccncc4)n3-c3ccc(F)cc3)n2)cc1OC	-3%	25µM*	-2%	43%	i	7%
CCN(CC)c1ccc(NC(=O)c2cccc(C)c2OC)c(C)c1	-1%	25µM*	-7%	-6%	i	-5%
CSc1ncnc2nc[nH]c12	-2%	/	-2%	/	i	-1%
CCC(C)Nc1ccc(NC(C)CC)cc1 (centres undefined)	7%	6%	-8%	/	100µM*	0%
Nc1[nH]c(=S)[nH]c(=O)c1N=Nc1c(Br)cc(S(N)(=O)=O)cc1Br	-9%[11.4 µM]	3%[11.5 µM]	0%[15.4 µM]	/	i	0%[15.4 µM]
CCn1c(SCC(=O)Nc2nc3c(s2)CCCC3)nnc1-c1ccccc1	3%	32µM*	0%	22%	i	2%
